{
  "source": "the supplement of paper PMC7057948",
  "about": "“A genome-wide approach for identification and characterisation of metabolite-inducible systems” (Nature Communications, 2020)",
  "data": [
    {"test_system": "KynR/P_H16_RS14030 L-kynurenine biosensor (pEH136)", "assay": "relative induction of RFP reporter vs primary effector; higher = stronger activation", "conditions": "inducer concentration 5 mM; 6 h; Cupriavidus necator H16; minimal medium + 0.4% gluconate", "method": "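Orthogonality screen of 21 primary inducers against 21 transcription factor/inducible promoter–mRFP biosensors in C. necator H16 in minimal medium, robotic 96-well format, 5 mM inducer, 30 °C. OD-normalised RFP fluorescence was read 6 h later and expressed as relative induction (%) = 100 × (FL compound − FL uninduced)/(FL primary inducer − FL uninduced); mean of n=4. Cognate pairs (100% by definition) omitted.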", "units": {"relative induction of RFP reporter": "%"}, "values": [
      {"compound": "CC(=O)C(C)O", "note": "(configuration not stated) [acetoin]", "relative induction of RFP reporter": 0.0145},
      {"compound": "OC1OC[C@H](O)[C@H](O)[C@H]1O", "note": "(mixture of isomers) [L-arabinose]", "relative induction of RFP reporter": 0.181},
      {"compound": "N[C@@H](Cc1ccc(O)cc1)C(=O)O", "note": "[L-tyrosine]", "relative induction of RFP reporter": 0.164},
      {"compound": "O=C(O)CCO", "note": "[3-hydroxypropanoate]", "relative induction of RFP reporter": -0.395},
      {"compound": "O=C(O)c1ccccc1", "note": "[benzoate]", "relative induction of RFP reporter": -0.112},
      {"compound": "O=c1[nH]c(=O)c2nc[nH]c2[nH]1", "note": "[xanthine]", "relative induction of RFP reporter": 0.0316},
      {"compound": "O=CO", "note": "[formate]", "relative induction of RFP reporter": 0.482},
      {"compound": "O=C(O)c1ccccc1O", "note": "[salicylate]", "relative induction of RFP reporter": -0.248},
      {"compound": "C=C(CC(=O)O)C(=O)O", "note": "[itaconate]", "relative induction of RFP reporter": -0.472},
      {"compound": "O=C(O)C(O)C(O)C(=O)O", "note": "(configuration not stated) [tartrate]", "relative induction of RFP reporter": 0.0585},
      {"compound": "N[C@@H](Cc1ccccc1)C(=O)O", "note": "[L-phenylalanine]", "relative induction of RFP reporter": 1.98},
      {"compound": "O=C(O)c1ccc(O)c(O)c1", "note": "[3,4-dihydroxybenzoate]", "relative induction of RFP reporter": 0.138},
      {"compound": "O=C(O)C(=O)c1ccccc1", "note": "[phenylglyoxylate]", "relative induction of RFP reporter": 0.112},
      {"compound": "NCCC(=O)O", "note": "[β-alanine]", "relative induction of RFP reporter": -0.589},
      {"compound": "O=C(O)CS(=O)(=O)O", "note": "[sulfonatoacetate]", "relative induction of RFP reporter": 0.55},
      {"compound": "C=CC(=O)O", "note": "[acrylate]", "relative induction of RFP reporter": 0.406},
      {"compound": "O=C(O)C1CCCCC1", "note": "[cyclohexane-1-carboxylate]", "relative induction of RFP reporter": 0.977}
    ]}
  ]
}
